Assay results reported in the supplement of paper PMC6555819.

Assays:
Experiment in all cases: PBM binding z-score (relative to random genomic background probes); higher = stronger binding; sequences stand for … in GC…GCGATTGACAGCGTAGAATGAAGG
[1] = system: PPARg:RXRa DBDmut IVT, anti-RXR (DBD mutation: RXRa K156A/R161A, NR concentration 270 nM, RXRa partner concentration 90 nM)
Outline: (§1)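 Scanned fluorescence from custom Agilent 4×180K protein-binding microarrays was regression-normalized. Binding z-scores use random background probes as reference. Ligand-free nuclear receptor dimers were incubated on the arrays for 1 h and detected with antibodies against each partner (one per run).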

[2] = system: PPARg:RXRa IVT, anti-PPARg (NR concentration 270 nM, RXRa partner concentration 90 nM)
Outline: as §1

[3] = system: PPARg DBDmut:RXRa IVT, anti-PPARg (DBD mutation: PPARg1 K132A/R137A, NR concentration 270 nM, RXRa partner concentration 90 nM)
Outline: as §1

[4] = system: PPARg DBDmut IVT, anti-PPARg (DBD mutation: PPARg1 K132A/R137A, NR concentration 270 nM)
Outline: as §1

[5] = system: PPARg homodimer (NR concentration 180 nM)
Outline: as §1

[6] = system: PXR:RXRa (NR concentration 270 nM, RXRa partner concentration 90 nM)
Outline: as §1

[7] = system: PXR homodimer (NR concentration 270 nM)
Outline: as §1

[8] = system: RARa:RXR (NR concentration 270 nM, RXRa partner concentration 90 nM)
Outline: as §1

[9] = system: RARa homodimer (NR concentration 270 nM)
Outline: as §1

[10] = system: RARb:RXRa (NR concentration 270 nM, RXRa partner concentration 90 nM)
Outline: as §1

Row | Sequence | PBM binding z-score [1] | PBM binding z-score [2] | PBM binding z-score [3] | PBM binding z-score [4] | PBM binding z-score [5] | PBM binding z-score [6] | PBM binding z-score [7] | PBM binding z-score [8] | PBM binding z-score [9] | PBM binding z-score [10]
1 | ACTATTAGTTGACTTAGGGCAGCCGATACGACGC | 0.0635 | 0.0175 | 1.35 | 0.429 | -0.15 | -0.251 | -0.115 | -0.045 | 0.705 | 0.758
2 | CGTCCAAGGTCAAGGTCAGTGCAAGAGACTCGAA | 3.72 | 4.78 | -0.258 | -0.287 | 3.45 | 5.43 | 2.22 | 5.21 | 1.13 | 5.62
3 | CCTCGGGGGACAACAGGAGGTCAGAGCTGCCAGA | 0.622 | 1.99 | 0.461 | 0.197 | 1.34 | 2.74 | 0.253 | 2.8 | 0.259 | 3.16
4 | TTACCAAGGTGAAGGACGTTGATCCCTCTGTAGA | 1.55 | 2.11 | 0.655 | -0.0196 | 0.106 | 0.213 | -0.502 | 0.474 | -0.478 | 1.26
5 | ATCTCTAGGTAAAGTTCAGTGAAAGATCGATAGA | 2.6 | 2.6 | 1.37 | 0.916 | 1.68 | 2.11 | 1.93 | 1.86 | 1.27 | 2.86
6 | TAGCCTAGGTCATTCACGGGCCAGTATAGAAAGC | 1.89 | 2.6 | 1.17 | 0.147 | 2.35 | 2.01 | -0.0937 | 2.84 | 0.0278 | 3.69
7 | TTACCAAGGTGTAAGGTCGTTGATGCACGCCTTG | -0.345 | 1.3 | 0.0676 | -0.033 | 0.125 | 1.1 | 0.267 | 1.38 | -0.417 | 1.09
8 | GCTAGCAGGCCATGTGGGTCACTCAATGACGGGC | 2.25 | 3.4 | -0.133 | -0.744 | -0.23 | 0.289 | -0.533 | 0.567 | -0.664 | 1.26
9 | ACAGACAGGTCATGAAGGTAACTCAGGCTATCAT | 1.59 | 2.7 | 1.81 | 1.12 | 1.73 | 2.95 | 0.934 | 3.74 | 0.881 | 3.9
10 | AGTATGAGGTTAAGATCAGGGAAACAGAATACAT | 0.462 | 1.01 | 0.752 | 1.37 | 1.32 | 1.15 | 0.499 | 1.84 | 0.731 | 1.98
11 | ATCGAAAGGTCGACGAGGTGAGTCTACACCGTTT | 0.545 | 2.03 | 1.28 | 0.606 | 1.13 | 3.31 | 0.495 | 3.84 | 0.442 | 3.98
12 | GCTAGCAGGCCATATGGGTCACTCAATGACGGGC | 1.57 | 2.68 | -0.447 | -0.866 | -0.0235 | 0.585 | -0.337 | 1 | -0.311 | 1.62
13 | CCTATTAGTTGACCATAAGGGCAACGGAAGCTCG | 0.458 | 0.449 | 0.427 | 0.782 | 2.06 | 0.568 | 0.623 | 0.736 | 1.45 | 1.54
14 | GCGACTGGGGAATCAGCAGGTTACCATAACTTAA | 0.44 | 0.213 | -0.564 | -0.355 | -0.3 | -0.375 | -0.366 | -0.13 | -0.219 | -0.211
15 | GATACAGTGTCAGCTAGAGGCCAGAGTATGGAAA | -0.588 | 0.187 | 0.343 | -0.259 | -0.286 | -0.439 | -0.0774 | -0.0269 | -0.579 | 0.973
16 | TTACCAAGGTGAGCTGAGGGCGTTGATCCAACTC | 1.02 | 1.45 | 0.0128 | -0.0146 | -0.525 | 3.08 | -0.168 | 1.11 | -0.757 | 1.1
17 | CCTTACGGGTCACTCCAGGTTATCGCATCGGAGT | 2.41 | 3.83 | -0.0167 | -0.117 | 1.35 | 4.65 | 0.118 | 3.01 | 0.208 | 3.55
18 | ATCTCTAGGCAACAAGTTCAGTGAAAGAGAGGAC | 0.952 | 0.456 | 0.856 | 0.154 | 0.297 | 0.875 | 1.52 | 0.335 | 0.376 | 1.32
19 | TCTATTAGTTGATTAGGGCAACCAAAACAGCGGA | 2 | 1.72 | 1.55 | 1.68 | 0.9 | 0.429 | 0.323 | 0.556 | 1.11 | 0.905
20 | CAAACTAGGTCAGAGAGGTCAAAGTCCGTGCGTA | 7.7 | 8.02 | 1.22 | 0.373 | 4.15 | 6.24 | 10.2 | 6.29 | 2.07 | 4.84
21 | CGAACTAGGTCAAGGACAGAGAATCTCCGCACGC | 8.21 | 8.28 | 3.36 | 1.6 | 1.59 | 0.886 | -0.0315 | 1.87 | 0.29 | 3.87
22 | TCTTGTAGCTCAATAGAGGTTAAGAAAGTGCGCT | 0.915 | 0.506 | 0.592 | 0.551 | -0.185 | 2.46 | -0.163 | 1.28 | -0.147 | 0.573
23 | CCTACTGGGCCAAAAAGGTCTTTGATGCCGATAA | 3.45 | 2.65 | -0.719 | -0.578 | -0.284 | -0.31 | -0.67 | -0.184 | -0.777 | 0.422
24 | GATACCGGGTCAGCTAGAGGCCAGAGTATGGAAA | 0.693 | 2.49 | -0.62 | -0.769 | 1.94 | 2.41 | -0.56 | 3.53 | -0.152 | 3.28
